PubChem BioAssay (NCI)
About 83,000 compounds went through this panel and 20% of them were active in at least one assay; those are over-represented in the sample as a whole.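 48-hour exposure, single concentration, 96-well plates; percent growth endpoint where 0 means no net growth. Active: below 10.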 Activity calls are given as the source filed them.

These compounds were tested on HT29 colon (assay: NCI-60 one-dose screen, 48 h (100 = growth as untreated, 0 = no growth, -100 = all killed)). Conditions: 10 µM unless noted.

Compound	growth
CN1CCN(Cc2ccc(NC(=O)c3[nH]ncc3Nc3cc(OC4CCCC4)ncn3)cc2)CC1	14.3% (inactive)
Cn1c(/C=C(\C#N)c2ccccc2)nc2c(N3CCOCC3)nc(Cl)nc21	-54.6% (active)
CCN1C(=O)N(CC)C2Nn3c(s/c(=C\c4ccccc4F)c3=O)=NC21 (stereo not given)	17.4% (inactive)
Cc1ccccc1CNC(=O)C1CN(c2ccc(Cl)cc2)N(c2ccc(Cl)cc2)C1=O (stereo not given)	77% (inactive)
CCCCC1CCc2cccc3c(SCC(=O)N(C)c4ccc(Cl)cc4)cc[n+]1c23 (stereo not given)	106% (inactive)
Clc1ccc(Oc2ccc(Nc3ncnc4onc(-c5ccccc5)c34)cc2)c(Cl)c1	84.2% (inactive)
O=C(O)c1cn(C2CC2)c2cc(N3CCN(C(=O)C[n+]4ccccc4)CC3)c(F)cc2c1=O	109% (inactive)
O=C(CSc1nc2ccccc2c(=O)n1-c1ccccc1)Nc1ccc(C(=O)/C=C/c2ccc(Cl)cc2)cc1	100% (inactive)
Cc1nc(Nc2cn[nH]c2C(=O)Nc2ccc(CN3CCN(C)CC3)cc2)c2ccsc2n1	66.1% (inactive)
CN1C(=O)N(C)C2Nn3c(s/c(=C4\C(=O)N(CCc5ccccc5)c5ccccc54)c3=O)=NC21 (stereo not given)	38.4% (inactive)
O=C(/C=C/c1ccc(C(F)(F)F)cc1)c1ccc(Nc2nc(NCCO)nc(N3CCOCC3)n2)cc1	7.26% (active)
COc1cc(/C=C/C(=O)c2ccc(Nc3nc(NCCO)nc(N4CCOCC4)n3)cc2)cc(OC)c1OC	5.79% (active)
COc1cc(/C=C2\CN(S(=O)(=O)c3ccccc3)C/C(=C\c3cc(CN4CCCC4)c(O)c(OC)c3)C2=O)cc(CN2CCCC2)c1O	-9.09% (active)
O=c1c2cc(F)ccc2sc2c(Nc3ccncc3)nc3ccccc3c12	-58.1% (active)
O=c1c2cc(F)ccc2sc2c(NCCN3CCCC3)nc3ccccc3c12	13.9% (inactive)
CNC(=O)c1cc(Oc2ccc(CC(=O)Nc3cc(C(C)(C)C)cn3C)cc2)ccn1	88% (inactive)
COc1cc2nc(NC3CCCC3)nc(NC3CCN(C(C)C)CC3)c2cc1OC	17.3% (inactive)
O=C(NCc1ccco1)C1CN(c2ccc(Cl)cc2)N(c2ccc(Cl)cc2)C1=O (stereo not given)	16.4% (inactive)
COc1cccc2cc(N(C)c3nc(C)nc4ccsc34)ccc12	-10.3% (active)
CN1C(=O)N(C)C2(c3ccccc3)OC(=S)NC12c1ccccc1 (stereo not given)	89.1% (inactive)
Nc1nc(-c2cnccn2)nn1-c1nc2ccccc2s1	99.7% (inactive)
COc1ccc(N)c(-c2cc3c(c4c2[nH]c2ccc(OC)cc24)CCCC3)c1	76.1% (inactive)
COc1cccc(/C(C#N)=C/c2nc3c(N4CCOCC4)nc(Cl)nc3n2C)c1	-49.8% (active)
O=c1c(-c2nc3ccccc3[nH]2)cc2ccccc2n1Cc1cn(Cc2ccc(N3CCOCC3)cc2)nn1	56.3% (inactive)
Cn1c2c(c(=O)[nH]c1=O)NC1=C(C(=O)c3ccccc31)C1(C=C(O)c3ccccc31)N2 (stereo not given)	113% (inactive)
COC(=O)/C(CCC=C(C)C)=C1\[C@@H](OC(C)=O)C[C@@]2(C)[C@H]1C[C@@H](O)[C@H]1[C@@]3(C)CC[C@H](NCCCNCCCCNCCCN)[C@@H](C)[C@@H]3CC[C@@]12C	31.1% (inactive)

These compounds were tested on SNB-75 CNS in the same assay as above. Conditions: 10 µM unless noted.

Compound	growth
Cc1ccc2sc3c(NCCCNCCO)nc4ccccc4c3c(=O)c2c1	33.3% (inactive)
NCCOc1ncccc1/C=C1\c2ccccc2-c2ccc(F)cc21	15.7% (inactive)
CNCCNc1nc2ccccc2c2c(=O)c3cc(OC)ccc3sc12	43.1% (inactive)
CC(C)c1ccc(S(=O)(=O)NC(=O)NC2CCCC2)cc1	101% (inactive)
COc1cc(/C=C2\CN(C)C/C(=C\c3cc(CN4CCCC4)c(O)c(OC)c3)C2=O)cc(CN2CCCC2)c1O	75.3% (inactive)
Nc1ccccc1-c1ccc(-c2ccc(Cl)cc2)c2c1[nH]c1ccccc12	83% (inactive)
O=C(Cn1cc(COc2ncnc3c2cnn3-c2ccccc2)nn1)Nc1ccccn1	71.9% (inactive)
NCCOc1ccccc1/C=C1\c2ccccc2-c2ccc([N+](=O)[O-])cc21	-5.59% (active)
COc1cc(/C(C#N)=C/c2nc3c(N4CCOCC4)nc(Cl)nc3n2C)cc(OC)c1OC	-9.92% (active)
Cc1ccc2cccc(Oc3ccc(Nc4ncnc5onc(-c6ccccc6)c45)cc3)c2n1	78.1% (inactive)
COC(=O)/C(CCC=C(C)C)=C1\[C@@H](OC(C)=O)C[C@@]2(C)[C@H]1C[C@@H](O)[C@H]1[C@@]3(C)CC[C@H](NCc4ccccc4)[C@@H](C)[C@@H]3CC[C@@]12C	65.1% (inactive)
COc1cc(/C=C/C(=O)c2ccc(Cl)cc2)cc(CN2CCCCC2)c1O	70.9% (inactive)
O=C(/C=C/c1ccc(Cl)cc1)c1ccc(Nc2nc(NCCO)nc(Nc3ccc(Cl)cc3)n2)cc1	47.5% (inactive)
CN1CCN(Cc2ccc(NC(=O)c3[nH]ncc3Nc3cc(OC4CCCC4)ncn3)cc2)CC1	61.7% (inactive)
Cn1c(/C=C(\C#N)c2ccccc2)nc2c(N3CCOCC3)nc(Cl)nc21	-94.9% (active)
CCN1C(=O)N(CC)C2Nn3c(s/c(=C\c4ccccc4F)c3=O)=NC21 (stereo not given)	55.1% (inactive)
Cc1ccccc1CNC(=O)C1CN(c2ccc(Cl)cc2)N(c2ccc(Cl)cc2)C1=O (stereo not given)	88% (inactive)
CCCCC1CCc2cccc3c(SCC(=O)N(C)c4ccc(Cl)cc4)cc[n+]1c23 (stereo not given)	109% (inactive)
Clc1ccc(Oc2ccc(Nc3ncnc4onc(-c5ccccc5)c34)cc2)c(Cl)c1	83.5% (inactive)
O=C(O)c1cn(C2CC2)c2cc(N3CCN(C(=O)C[n+]4ccccc4)CC3)c(F)cc2c1=O	97.2% (inactive)

Compound	growth
O=C(CSc1nc2ccccc2c(=O)n1-c1ccccc1)Nc1ccc(C(=O)/C=C/c2ccc(Cl)cc2)cc1	114% (inactive)
Cc1nc(Nc2cn[nH]c2C(=O)Nc2ccc(CN3CCN(C)CC3)cc2)c2ccsc2n1	37.7% (inactive)
CN1C(=O)N(C)C2Nn3c(s/c(=C4\C(=O)N(CCc5ccccc5)c5ccccc54)c3=O)=NC21 (stereo not given)	48.2% (inactive)
O=C(/C=C/c1ccc(C(F)(F)F)cc1)c1ccc(Nc2nc(NCCO)nc(N3CCOCC3)n2)cc1	40.1% (inactive)
COc1cc(/C=C/C(=O)c2ccc(Nc3nc(NCCO)nc(N4CCOCC4)n3)cc2)cc(OC)c1OC	10.4% (inactive)
COc1cc(/C=C2\CN(S(=O)(=O)c3ccccc3)C/C(=C\c3cc(CN4CCCC4)c(O)c(OC)c3)C2=O)cc(CN2CCCC2)c1O	20.2% (inactive)
O=c1c2cc(F)ccc2sc2c(Nc3ccncc3)nc3ccccc3c12	56.5% (inactive)
O=c1c2cc(F)ccc2sc2c(NCCN3CCCC3)nc3ccccc3c12	77.6% (inactive)
CNC(=O)c1cc(Oc2ccc(CC(=O)Nc3cc(C(C)(C)C)cn3C)cc2)ccn1	52.4% (inactive)
COc1cc2nc(NC3CCCC3)nc(NC3CCN(C(C)C)CC3)c2cc1OC	61.2% (inactive)
O=C(NCc1ccco1)C1CN(c2ccc(Cl)cc2)N(c2ccc(Cl)cc2)C1=O (stereo not given)	16.8% (inactive)
COc1cccc2cc(N(C)c3nc(C)nc4ccsc34)ccc12	36% (inactive)
CN1C(=O)N(C)C2(c3ccccc3)OC(=S)NC12c1ccccc1 (stereo not given)	87.6% (inactive)
Nc1nc(-c2cnccn2)nn1-c1nc2ccccc2s1	96.4% (inactive)
COc1ccc(N)c(-c2cc3c(c4c2[nH]c2ccc(OC)cc24)CCCC3)c1	70.9% (inactive)
COc1cccc(/C(C#N)=C/c2nc3c(N4CCOCC4)nc(Cl)nc3n2C)c1	-17.2% (active)
O=c1c(-c2nc3ccccc3[nH]2)cc2ccccc2n1Cc1cn(Cc2ccc(N3CCOCC3)cc2)nn1	5.39% (active)
Cn1c2c(c(=O)[nH]c1=O)NC1=C(C(=O)c3ccccc31)C1(C=C(O)c3ccccc31)N2 (stereo not given)	92.1% (inactive)
COC(=O)/C(CCC=C(C)C)=C1\[C@@H](OC(C)=O)C[C@@]2(C)[C@H]1C[C@@H](O)[C@H]1[C@@]3(C)CC[C@H](NCCCNCCCCNCCCN)[C@@H](C)[C@@H]3CC[C@@]12C	93.4% (inactive)
